Screens from PubChem.
mHTT CaM bind – disrupts binding of mutant huntingtin to calmodulin | P42858 | actives 3.6% (n = 190,000) | AID 1671202 | AlphaScreen His-mHTT/GST-CaM binding, luminescence | inhibition, % at 15 µM
Pf apPOL block – Pf-apPOL DNA polymerase inhibition | Recombinant Pf-apPOL, molecular beacon fluorescence, 1.5 h | inhibition, % at 10 µM | actives 0.25% (n = 210,000) | AID 1794808
Numbers stand for hits; i = inactive; nt = no result given; ! = a repeat was not active. An excerpt weighted towards active compounds, which were near 3.6% of everything screened. No stated cut-off is given here; in the data, active means inhibition above about 50%; inactive means the rest.

SMILES	mHTT CaM bind	Pf apPOL block
C[C@@H](c1ccccc1)N1C[C@@H](COCc2ccccc2)Oc2cc(N3CCC[C@H]3C(N)=O)ccc2S1(=O)=O	i	i
CCCC(=O)N1CCc2c(c(COCc3ccc(C)cc3)nn2C)C1	i	i
O=C(Nc1nc(-c2ccccn2)cs1)c1ccc(Oc2ccccc2)cc1	94	i
C[C@H](c1ccccc1)N1C[C@@H](COCc2ccccc2)Oc2cc(N3CC[C@H](N(C)C)C3)ccc2S1(=O)=O	i	i
COc1cccc(-c2noc(C3CCCN3C(=O)Nc3cccc(Cl)c3)n2)c1 (configuration not stated)	i	i
O=C(Cc1csc(NC(=O)c2ccco2)n1)Nc1ccc(F)c(C(F)(F)F)c1	59	i
CCC1CN(C(=O)Nc2ccc(OC)cc2)c2ccccc2O1 (configuration not stated)	i	i
Cc1ccc(NC(=O)N2CCC(n3cnc4ccc(Cl)cc4c3=O)CC2)cc1	i	i
O=C(c1ccc([N+](=O)[O-])cc1)C1C(=O)N(c2ccccc2)C(=O)N(c2ccccc2)C1=O	nt	i
COc1ccc(NC(=O)CCCc2ccccc2)c([N+](=O)[O-])c1	i	i
O=C(Nc1cccc(C(F)(F)F)c1)C1CCN(c2cc(-n3ccnc3)ncn2)CC1	i	i
CCCS(=O)(=O)N1CCCc2cc(NC(=O)Nc3cccc(OC)c3OC)ccc21	i	i
CSc1sc(C(=O)C=CN(C)C)c(-c2cccs2)c1C#N	nt	i
CC(=O)NC1=NN(C(C)=O)C(c2ccc(OCc3ccccc3)cc2)S1 (configuration not stated)	68	i
COc1ccccc1C(CC(=O)O)c1ccc2c(c1)OCO2 (configuration not stated)	i	i
Cc1cc2c(cc1C)N[C@]1(C[C@H]3CCCC(=O)N4CC[C@@H](C1)[C@@H]34)C(=NCc1ccccc1)N2	i	i
CCCCCc1cc(=O)oc2c(C(CCN3CCCC3)c3ccc4c(c3)OCO4)c(OC)cc(OC)c12 (configuration not stated)	100	i
CCC(C)NC(=O)COc1ccc(Br)cc1 (configuration not stated)	i	i
CC1=Nc2ccccc2C1=Cc1sc(=O)n(-c2ccccc2)c1O	i	i
CCCn1ccc2sc(C)c(C(=O)N3CCN(c4ccc(F)cc4)CC3)c2c1=O	60	i
CCOc1ccc(NC(=O)c2cnccn2)cc1	i	i
Cc1cccc(N2CCN(C(=O)C3CCCCC3C(=O)O)CC2)c1C (configuration not stated)	i	i
O=C(C(Cc1ccccc1)N1C(=O)c2ccccc2C1=O)N1CCN(CCO)CC1 (configuration not stated)	i	i
COc1ccc(-c2nnc(NC(=O)c3ccc(S(=O)(=O)N4CCCCCC4)cc3)o2)cc1	i	i
O=C(c1ccc(Cl)cc1)N1N=C(c2ccccc2)CC1(O)C(F)(F)F (configuration not stated)	54.0	i
SMILES	mHTT CaM bind	Pf apPOL block
COc1cccc(C2CC(C(F)(F)F)n3ncc(C(=O)NCc4ccc(F)cc4)c3N2)c1 (configuration not stated)	64	i
COc1ccc(C)cc1-n1c(C)nc2cc(C(=O)NCC(OC)OC)ccc21	i	i
Cn1nc(C(=O)NCc2ccc(Cl)cc2)c2c1CCN(C(=O)C1CCCCC1)C2	93.1	i
CCC(=O)NCc1csc(C2CCN(S(=O)(=O)c3ccc(Cl)cc3)CC2)n1	i	i
COc1ccc(-c2nc3cccnc3n2C2CCN(C(=O)c3cccs3)C2)cc1 (configuration not stated)	i	i
CCOC(=O)C1Oc2ccccc2C(C(=O)OC)=C1C(=O)OC (configuration not stated)	i	i
COc1ccc(CN2CCC(c3nc4cccnc4n3C)C2)cc1 (configuration not stated)	i	i
CC(C)n1c(=O)c(N2CCN(C(=O)c3ccccc3)CC2)nc2ccncc21	i	i
COc1ccc(-c2nc3cccnc3n2C2CCN(C(=O)NCc3ccc(F)cc3)C2)cc1 (configuration not stated)	77	i
COc1ccc(-c2cc(OC)c3c(C)oc(C)c3c(=O)c2)cc1	54.0	i
O=[N+]([O-])c1ccc(N2CCOCC2)cc1NCCN1CCOCC1	i	i
CC(=O)N1CCC2(CC1)N=C(c1ccccc1O)CC(c1ccccc1O)N2 (configuration not stated)	i	i
CC(=O)Nc1cc(C(=O)NC2CCCC(C)C2C)ccc1S(=O)(=O)c1ccc(Cl)cc1 (configuration not stated)	i	71.4
CSc1nc2ccc(NC(=O)CCc3ccccc3)cc2s1	i	i
C#CC1(NS(=O)(=O)c2ccc(Sc3ccccc3N)c([N+](=O)[O-])c2)CCCCC1	nt	i
OCCNCCOc1ccc(Br)cc1	i	i
O=C(Nc1ccc2oc(-c3ccccc3Cl)nc2c1)c1ncn[nH]1	77	58
CC(C)C(=O)N1CCc2c(c(C(=O)NCc3ccccc3)nn2C)C1	i	i
O=C1CCCC(=O)N1CCS(=O)(=O)NCC1CCN(Cc2ccccc2)CC1	i	i
Cc1oc(C2CCN(C(=O)C3CC3)CC2)nc1C(=O)N1CCOCC1	i	i
COC[C@H]1CCCN1c1ccc2c(c1)O[C@H](COCc1ccccc1)CN([C@@H](C)c1ccccc1)S2(=O)=O	i	i
Cc1ccc(C(=O)/C=C/C=C/C=C/N(C)C)o1	73.8	i
Cc1ccc(C)c(NC(=O)C2CCCN(c3cnn(C)c(=O)c3)C2)c1 (configuration not stated)	i	i
COc1ccc(-c2c3c(=O)n(C)c(=O)n(C)c3cn2-c2ccccc2N)cc1	i	i
Cc1ccc(OCCCn2cc(/C=C3/C(=N)N4C=CSC4=NC3=O)c3ccccc32)cc1C	i	i
SMILES	mHTT CaM bind	Pf apPOL block
COc1cc(/C=C/c2ccc3cccc(O)c3n2)cc([N+](=O)[O-])c1O	93	i
COc1cc(C2c3c(-c4ccc(F)cc4)n[nH]c3C(=O)N2c2ccccc2)ccc1O (configuration not stated)	78.0	i
COc1ccc(-c2ccc(CN3C(C(C)C)C(=O)N(Cc4cn(CC5CCCCC5)nn4)CCS3(=O)=O)cc2)cc1 (configuration not stated)	i	i
O=C(c1ccc2c(c1)CC(=O)N2Cc1ccccc1)N1CCN(c2ccccn2)CC1	54	i
Cc1ccc(OCC(=O)Nc2nnc(C3CC(=O)N(c4ccccc4)C3)o2)cc1 (configuration not stated)	i	i
Cc1nnsc1C(=O)Nc1ccc(CN2CCS(=O)(=O)CC2)cc1	nt	i
CCCCC[C@H](C)N1C[C@H](COCc2ccccc2)Oc2cc(N3CC[C@H](O)C3)ccc2S1(=O)=O	96.2	i
O=C(CSC1CCCC1)Nc1ccc(-c2cn3ccsc3n2)cc1	i	i
O=C(Nc1ccccc1)N1CCc2[nH]cnc2C1c1ccccc1 (configuration not stated)	i	i
Cc1ccc(N=C(NN)c2ccc3ccccc3n2)cc1	i	i
Cc1ccc(-c2nccn3cc(C(=O)N4CCN(C(C)C)CC4)nc23)cc1	i	i
CN1C(=O)C2CCCCN2c2ccc(C(=O)N3CCN(c4ccc(Cl)cc4)CC3)cc21 (configuration not stated)	68	i
Cc1cc(CN2CCC(CNC(=O)c3ccc4nsnc4c3)CC2)c(C)o1	i	i
O=C(c1ccc(-c2cccnc2)nc1)N1CCN(c2ccc(Cl)cc2)CC1	i	i
COc1ccc(-n2nc3c(c2NC(=O)c2cccc(Br)c2)CSC3)cc1	i	100
O=C(CS(=O)(=O)Cc1ccccc1)Nc1nnc(-c2ccccc2Cl)o1	i	i
